Results reported in ChEMBL document CHEMBL1961873, “Compounds: GSK PKIS; Assays: Nanosyn kinase panel” (2012).

Assays:
[1] = target: T1, Mitogen-activated protein kinase 12 (Homo sapiens) (UniProt P53778); conditions: at 1 µM;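 note: values are averaged p38gamma kinase inhibition readings, compounds tested at 1 µM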
T1 sequence (whole entry): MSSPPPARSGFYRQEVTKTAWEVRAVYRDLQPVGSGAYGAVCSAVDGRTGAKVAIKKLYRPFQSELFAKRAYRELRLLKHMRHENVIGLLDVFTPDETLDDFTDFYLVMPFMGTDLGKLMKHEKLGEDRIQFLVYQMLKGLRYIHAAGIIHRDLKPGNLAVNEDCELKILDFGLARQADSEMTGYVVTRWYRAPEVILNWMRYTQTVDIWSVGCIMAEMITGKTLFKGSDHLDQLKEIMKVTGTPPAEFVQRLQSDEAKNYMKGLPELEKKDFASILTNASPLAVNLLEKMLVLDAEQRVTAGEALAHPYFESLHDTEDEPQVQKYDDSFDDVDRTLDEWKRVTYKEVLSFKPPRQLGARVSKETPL

[2] = target: SRSF protein kinase 1 (Homo sapiens) (UniProt Q96SB4); conditions: at 0.1 µM
[3] = target: SRSF protein kinase 1 (Homo sapiens) (UniProt Q96SB4); conditions: at 1 µM
[4] = target: Phosphatidylinositol 4,5-bisphosphate 3-kinase catalytic subunit alpha isoform (Homo sapiens) (UniProt P42336); conditions: at 0.1 µM
[5] = target: Phosphatidylinositol 4,5-bisphosphate 3-kinase catalytic subunit alpha isoform (Homo sapiens) (UniProt P42336); conditions: at 1 µM
[6] = target: T2, Phosphatidylinositol 4,5-bisphosphate 3-kinase catalytic subunit delta isoform (Homo sapiens) (UniProt O00329); conditions: at 0.1 µM
T2 sequence (whole entry): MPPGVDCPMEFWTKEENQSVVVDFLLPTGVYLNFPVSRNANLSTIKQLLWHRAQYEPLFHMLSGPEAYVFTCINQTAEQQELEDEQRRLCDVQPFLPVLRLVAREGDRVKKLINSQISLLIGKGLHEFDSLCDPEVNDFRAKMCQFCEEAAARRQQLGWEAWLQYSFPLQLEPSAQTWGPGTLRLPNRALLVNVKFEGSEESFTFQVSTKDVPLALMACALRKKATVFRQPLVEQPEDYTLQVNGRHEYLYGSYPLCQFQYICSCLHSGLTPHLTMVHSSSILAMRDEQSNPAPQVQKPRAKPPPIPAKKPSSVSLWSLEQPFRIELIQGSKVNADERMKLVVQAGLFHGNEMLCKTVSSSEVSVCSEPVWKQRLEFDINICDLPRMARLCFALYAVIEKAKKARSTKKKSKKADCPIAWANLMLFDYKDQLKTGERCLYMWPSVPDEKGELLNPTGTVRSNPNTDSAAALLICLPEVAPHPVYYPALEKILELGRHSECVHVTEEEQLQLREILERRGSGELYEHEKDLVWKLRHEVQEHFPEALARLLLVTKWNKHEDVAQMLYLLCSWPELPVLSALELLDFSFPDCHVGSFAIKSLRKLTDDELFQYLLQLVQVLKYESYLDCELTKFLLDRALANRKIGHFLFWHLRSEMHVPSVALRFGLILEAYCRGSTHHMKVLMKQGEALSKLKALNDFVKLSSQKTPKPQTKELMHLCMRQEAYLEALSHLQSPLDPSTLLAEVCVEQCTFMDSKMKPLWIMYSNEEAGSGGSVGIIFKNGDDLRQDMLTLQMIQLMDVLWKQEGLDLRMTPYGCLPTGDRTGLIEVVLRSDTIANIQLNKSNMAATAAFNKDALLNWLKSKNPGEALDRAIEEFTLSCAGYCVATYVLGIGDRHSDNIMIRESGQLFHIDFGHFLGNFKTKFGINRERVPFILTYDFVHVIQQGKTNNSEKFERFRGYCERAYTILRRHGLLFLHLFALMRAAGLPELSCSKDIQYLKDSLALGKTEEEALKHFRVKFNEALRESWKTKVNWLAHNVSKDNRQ

[7] = target: T2, Phosphatidylinositol 4,5-bisphosphate 3-kinase catalytic subunit delta isoform (Homo sapiens); conditions: at 1 µM
[8] = target: Phosphatidylinositol 4-kinase beta (Homo sapiens) (UniProt Q9UBF8); conditions: at 0.1 µM
[9] = target: Phosphatidylinositol 4-kinase beta (Homo sapiens) (UniProt Q9UBF8); conditions: at 1 µM
[10] = target: Sphingosine kinase 1 (Homo sapiens) (UniProt Q9NYA1); conditions: at 0.1 µM
[11] = target: Sphingosine kinase 1 (Homo sapiens) (UniProt Q9NYA1); conditions: at 1 µM
[12] = target: T3, Sphingosine kinase 2 (Homo sapiens) (UniProt Q9NRA0); conditions: at 0.1 µM
T3 sequence (whole entry): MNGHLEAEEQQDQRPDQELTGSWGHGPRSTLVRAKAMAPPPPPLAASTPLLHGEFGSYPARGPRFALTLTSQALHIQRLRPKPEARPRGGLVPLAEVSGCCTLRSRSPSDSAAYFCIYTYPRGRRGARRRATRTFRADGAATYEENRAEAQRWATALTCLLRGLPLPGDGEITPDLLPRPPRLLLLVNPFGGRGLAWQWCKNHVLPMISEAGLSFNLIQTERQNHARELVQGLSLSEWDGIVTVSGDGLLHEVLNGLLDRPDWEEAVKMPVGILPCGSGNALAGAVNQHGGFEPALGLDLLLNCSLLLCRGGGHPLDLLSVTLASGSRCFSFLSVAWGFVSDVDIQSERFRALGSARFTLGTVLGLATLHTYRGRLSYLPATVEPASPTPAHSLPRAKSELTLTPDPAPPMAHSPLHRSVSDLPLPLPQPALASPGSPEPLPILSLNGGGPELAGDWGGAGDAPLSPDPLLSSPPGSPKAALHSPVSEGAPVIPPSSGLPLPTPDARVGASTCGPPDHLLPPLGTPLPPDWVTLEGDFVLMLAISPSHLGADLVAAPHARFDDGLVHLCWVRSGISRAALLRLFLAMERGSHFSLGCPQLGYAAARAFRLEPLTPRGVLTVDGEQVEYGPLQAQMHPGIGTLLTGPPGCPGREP

[13] = target: T3, Sphingosine kinase 2 (Homo sapiens); conditions: at 1 µM
[14] = target: Casein kinase II subunit alpha (Homo sapiens) (UniProt P68400); conditions: at 0.1 µM
[15] = target: Casein kinase II subunit alpha (Homo sapiens) (UniProt P68400); conditions: at 1 µM
[16] = target: T4, Inhibitor of nuclear factor kappa-B kinase subunit alpha (Homo sapiens) (UniProt O15111); conditions: at 0.1 µM
T4 sequence (whole entry): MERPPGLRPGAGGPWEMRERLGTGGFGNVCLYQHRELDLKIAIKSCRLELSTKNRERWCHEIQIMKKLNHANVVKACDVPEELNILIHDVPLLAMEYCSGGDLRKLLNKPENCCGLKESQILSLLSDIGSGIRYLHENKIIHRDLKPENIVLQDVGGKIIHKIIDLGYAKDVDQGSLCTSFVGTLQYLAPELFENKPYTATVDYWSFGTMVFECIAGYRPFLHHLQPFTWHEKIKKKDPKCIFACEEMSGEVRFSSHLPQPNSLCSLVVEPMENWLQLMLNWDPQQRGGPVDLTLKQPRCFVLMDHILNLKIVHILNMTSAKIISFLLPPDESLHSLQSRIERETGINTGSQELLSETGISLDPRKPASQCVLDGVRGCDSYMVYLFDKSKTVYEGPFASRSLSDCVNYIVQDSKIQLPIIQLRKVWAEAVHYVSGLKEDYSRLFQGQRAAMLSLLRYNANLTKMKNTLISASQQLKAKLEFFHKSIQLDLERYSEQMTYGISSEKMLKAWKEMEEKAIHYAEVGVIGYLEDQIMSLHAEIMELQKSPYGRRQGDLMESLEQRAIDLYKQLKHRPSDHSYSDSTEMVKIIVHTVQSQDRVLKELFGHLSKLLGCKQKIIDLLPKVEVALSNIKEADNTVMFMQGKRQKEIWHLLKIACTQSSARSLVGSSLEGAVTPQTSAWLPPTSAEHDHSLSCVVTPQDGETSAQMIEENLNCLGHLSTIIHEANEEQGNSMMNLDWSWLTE

[17] = target: T4, Inhibitor of nuclear factor kappa-B kinase subunit alpha (Homo sapiens); conditions: at 1 µM
[18] = target: T5, Inhibitor of nuclear factor kappa-B kinase subunit beta (Homo sapiens) (UniProt O14920); conditions: at 0.1 µM
T5 sequence (whole entry): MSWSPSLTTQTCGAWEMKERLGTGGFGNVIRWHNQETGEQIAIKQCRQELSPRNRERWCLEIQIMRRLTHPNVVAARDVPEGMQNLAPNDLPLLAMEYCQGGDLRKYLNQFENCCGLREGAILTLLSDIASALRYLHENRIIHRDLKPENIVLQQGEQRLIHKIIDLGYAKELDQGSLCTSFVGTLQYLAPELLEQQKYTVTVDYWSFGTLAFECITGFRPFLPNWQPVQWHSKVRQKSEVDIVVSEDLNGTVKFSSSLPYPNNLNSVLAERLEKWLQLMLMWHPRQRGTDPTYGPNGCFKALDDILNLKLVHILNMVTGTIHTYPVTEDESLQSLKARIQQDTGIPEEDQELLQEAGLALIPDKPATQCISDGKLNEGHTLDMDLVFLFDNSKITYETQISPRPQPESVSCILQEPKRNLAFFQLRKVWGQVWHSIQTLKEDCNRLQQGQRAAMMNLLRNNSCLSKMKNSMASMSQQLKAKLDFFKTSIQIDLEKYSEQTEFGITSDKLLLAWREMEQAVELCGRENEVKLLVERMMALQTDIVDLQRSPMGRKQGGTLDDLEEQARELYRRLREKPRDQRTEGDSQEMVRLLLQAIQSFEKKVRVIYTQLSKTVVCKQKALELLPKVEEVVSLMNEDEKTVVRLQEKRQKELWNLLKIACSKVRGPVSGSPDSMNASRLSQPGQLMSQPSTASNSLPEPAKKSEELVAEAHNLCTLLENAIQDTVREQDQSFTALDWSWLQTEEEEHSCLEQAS

[19] = target: T5, Inhibitor of nuclear factor kappa-B kinase subunit beta (Homo sapiens); conditions: at 1 µM
[20] = target: T6, Inhibitor of nuclear factor kappa-B kinase subunit epsilon (Homo sapiens) (UniProt Q14164); conditions: at 0.1 µM;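 note: mean inhibition of IKKε reported, from the GSK PKIS dataset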
T6 sequence (whole entry): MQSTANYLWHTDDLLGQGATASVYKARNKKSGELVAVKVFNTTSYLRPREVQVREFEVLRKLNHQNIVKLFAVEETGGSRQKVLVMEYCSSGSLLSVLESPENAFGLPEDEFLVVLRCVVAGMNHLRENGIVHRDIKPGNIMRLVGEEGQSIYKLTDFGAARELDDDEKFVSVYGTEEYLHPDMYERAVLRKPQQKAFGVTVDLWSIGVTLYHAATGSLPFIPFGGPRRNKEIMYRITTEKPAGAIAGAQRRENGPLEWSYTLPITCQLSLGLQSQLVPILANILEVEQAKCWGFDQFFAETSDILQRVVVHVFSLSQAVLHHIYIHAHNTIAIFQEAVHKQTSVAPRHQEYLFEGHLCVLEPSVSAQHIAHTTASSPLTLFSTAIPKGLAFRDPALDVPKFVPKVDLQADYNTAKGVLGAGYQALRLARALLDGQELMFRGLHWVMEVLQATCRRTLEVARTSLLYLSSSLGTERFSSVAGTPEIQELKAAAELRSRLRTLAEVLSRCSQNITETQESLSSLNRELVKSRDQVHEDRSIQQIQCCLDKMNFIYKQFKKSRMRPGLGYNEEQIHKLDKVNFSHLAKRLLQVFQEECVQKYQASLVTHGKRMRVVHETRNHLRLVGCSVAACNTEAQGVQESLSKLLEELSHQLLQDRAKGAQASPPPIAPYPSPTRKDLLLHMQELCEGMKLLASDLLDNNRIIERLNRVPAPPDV

Sequence of SRSF protein kinase 1 (Homo sapiens) (Q96SB4 whole entry, canonical isoform): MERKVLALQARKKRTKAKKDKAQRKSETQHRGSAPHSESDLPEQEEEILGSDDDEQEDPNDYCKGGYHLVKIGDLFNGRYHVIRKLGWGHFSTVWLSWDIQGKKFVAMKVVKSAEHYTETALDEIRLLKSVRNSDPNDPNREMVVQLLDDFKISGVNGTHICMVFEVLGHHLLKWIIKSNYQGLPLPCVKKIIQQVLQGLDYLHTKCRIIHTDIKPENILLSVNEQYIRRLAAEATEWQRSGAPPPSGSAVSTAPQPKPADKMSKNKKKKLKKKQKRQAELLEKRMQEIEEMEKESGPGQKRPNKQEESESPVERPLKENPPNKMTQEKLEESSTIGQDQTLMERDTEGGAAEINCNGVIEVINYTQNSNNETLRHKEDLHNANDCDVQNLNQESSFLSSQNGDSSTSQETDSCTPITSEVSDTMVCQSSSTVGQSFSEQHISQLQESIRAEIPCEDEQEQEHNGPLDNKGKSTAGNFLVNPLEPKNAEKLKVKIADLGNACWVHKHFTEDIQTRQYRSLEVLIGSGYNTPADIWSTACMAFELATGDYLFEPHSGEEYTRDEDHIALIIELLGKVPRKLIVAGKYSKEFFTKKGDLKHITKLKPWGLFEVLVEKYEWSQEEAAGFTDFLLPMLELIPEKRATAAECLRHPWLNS
Sequence of Casein kinase II subunit alpha (Homo sapiens) (P68400 whole entry, looked up): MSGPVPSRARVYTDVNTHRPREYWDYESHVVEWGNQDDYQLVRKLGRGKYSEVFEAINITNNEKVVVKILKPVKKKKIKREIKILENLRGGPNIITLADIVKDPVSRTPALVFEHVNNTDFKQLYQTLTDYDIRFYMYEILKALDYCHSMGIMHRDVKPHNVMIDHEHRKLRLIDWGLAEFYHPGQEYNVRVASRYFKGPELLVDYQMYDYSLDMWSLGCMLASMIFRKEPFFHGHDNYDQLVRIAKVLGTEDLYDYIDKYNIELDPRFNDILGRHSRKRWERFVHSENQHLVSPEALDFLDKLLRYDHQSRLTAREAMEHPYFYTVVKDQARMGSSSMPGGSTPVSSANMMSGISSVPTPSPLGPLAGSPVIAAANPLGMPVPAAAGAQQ
Sequence of Phosphatidylinositol 4,5-bisphosphate 3-kinase catalytic subunit alpha isoform (Homo sapiens) (P42336 whole entry, canonical isoform): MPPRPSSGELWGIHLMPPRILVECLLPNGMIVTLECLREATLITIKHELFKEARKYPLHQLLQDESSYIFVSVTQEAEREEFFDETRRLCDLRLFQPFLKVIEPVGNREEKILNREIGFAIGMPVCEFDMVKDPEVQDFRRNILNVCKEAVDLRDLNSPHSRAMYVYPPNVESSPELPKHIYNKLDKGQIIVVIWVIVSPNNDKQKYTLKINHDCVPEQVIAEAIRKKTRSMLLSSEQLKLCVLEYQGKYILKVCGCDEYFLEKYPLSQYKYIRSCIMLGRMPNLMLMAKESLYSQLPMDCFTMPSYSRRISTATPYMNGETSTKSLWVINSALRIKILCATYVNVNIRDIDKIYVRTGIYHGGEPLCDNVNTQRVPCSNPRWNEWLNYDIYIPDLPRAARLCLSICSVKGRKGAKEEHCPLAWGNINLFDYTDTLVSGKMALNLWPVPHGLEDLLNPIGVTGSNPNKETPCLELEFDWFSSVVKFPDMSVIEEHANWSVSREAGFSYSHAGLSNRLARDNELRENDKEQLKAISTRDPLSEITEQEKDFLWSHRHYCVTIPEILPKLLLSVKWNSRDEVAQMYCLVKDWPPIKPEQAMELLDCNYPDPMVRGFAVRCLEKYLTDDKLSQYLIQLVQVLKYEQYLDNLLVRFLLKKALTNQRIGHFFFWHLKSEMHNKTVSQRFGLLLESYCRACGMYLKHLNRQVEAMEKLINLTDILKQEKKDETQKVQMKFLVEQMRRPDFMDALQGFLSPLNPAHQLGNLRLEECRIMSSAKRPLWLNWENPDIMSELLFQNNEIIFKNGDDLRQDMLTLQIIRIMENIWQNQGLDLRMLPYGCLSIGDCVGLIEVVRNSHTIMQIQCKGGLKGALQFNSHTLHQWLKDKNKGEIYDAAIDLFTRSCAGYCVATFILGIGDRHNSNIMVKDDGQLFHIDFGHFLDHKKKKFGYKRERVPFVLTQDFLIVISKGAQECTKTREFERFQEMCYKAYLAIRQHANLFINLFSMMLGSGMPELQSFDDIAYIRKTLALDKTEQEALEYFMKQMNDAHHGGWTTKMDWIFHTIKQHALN
Sequence of Phosphatidylinositol 4-kinase beta (Homo sapiens) (Q9UBF8 2-816 limits assumed): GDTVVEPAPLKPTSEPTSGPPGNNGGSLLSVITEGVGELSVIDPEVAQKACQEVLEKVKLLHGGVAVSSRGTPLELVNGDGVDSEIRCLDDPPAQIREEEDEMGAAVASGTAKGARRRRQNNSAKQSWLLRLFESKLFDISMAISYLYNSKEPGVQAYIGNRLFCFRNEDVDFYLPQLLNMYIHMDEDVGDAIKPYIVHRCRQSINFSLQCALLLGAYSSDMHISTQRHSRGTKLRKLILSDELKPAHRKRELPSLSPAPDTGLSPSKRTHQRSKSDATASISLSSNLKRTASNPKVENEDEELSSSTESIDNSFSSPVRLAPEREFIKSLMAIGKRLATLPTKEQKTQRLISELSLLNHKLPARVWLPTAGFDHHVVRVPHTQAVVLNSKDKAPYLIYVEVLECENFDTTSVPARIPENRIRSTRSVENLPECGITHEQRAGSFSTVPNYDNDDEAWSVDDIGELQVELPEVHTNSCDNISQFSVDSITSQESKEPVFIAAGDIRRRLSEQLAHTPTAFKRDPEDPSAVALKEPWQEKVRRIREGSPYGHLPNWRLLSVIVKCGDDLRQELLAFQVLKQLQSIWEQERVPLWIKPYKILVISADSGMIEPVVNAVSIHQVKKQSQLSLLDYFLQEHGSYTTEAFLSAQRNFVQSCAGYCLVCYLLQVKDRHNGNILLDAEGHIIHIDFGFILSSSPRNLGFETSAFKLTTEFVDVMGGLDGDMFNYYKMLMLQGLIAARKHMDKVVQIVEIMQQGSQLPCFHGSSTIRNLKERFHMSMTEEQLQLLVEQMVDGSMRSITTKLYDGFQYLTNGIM
Sequence of Sphingosine kinase 1 (Homo sapiens) (Q9NYA1 whole entry): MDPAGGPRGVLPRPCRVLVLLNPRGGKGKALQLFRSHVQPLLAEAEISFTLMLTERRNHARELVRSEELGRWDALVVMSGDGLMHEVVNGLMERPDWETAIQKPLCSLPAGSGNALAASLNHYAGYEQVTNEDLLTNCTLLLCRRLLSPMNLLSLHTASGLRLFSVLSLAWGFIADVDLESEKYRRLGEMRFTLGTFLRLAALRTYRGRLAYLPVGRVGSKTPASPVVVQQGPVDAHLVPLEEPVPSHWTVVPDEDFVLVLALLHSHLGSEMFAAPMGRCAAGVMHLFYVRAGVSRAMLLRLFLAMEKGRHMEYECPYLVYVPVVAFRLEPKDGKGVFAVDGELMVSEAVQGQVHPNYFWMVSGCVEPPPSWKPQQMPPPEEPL

| Structure (SMILES) | inhibition [1] [%] | inhibition [2] [%] | inhibition [3] [%] | inhibition [4] [%] | inhibition [5] [%] | inhibition [6] [%] | inhibition [7] [%] | inhibition [8] [%] | inhibition [9] [%] | inhibition [10] [%] | inhibition [11] [%] | inhibition [12] [%] | inhibition [13] [%] | inhibition [14] [%] | inhibition [15] [%] | inhibition [16] [%] | inhibition [17] [%] | inhibition [18] [%] | inhibition [19] [%] | inhibition [20] [%] |
| --- | --- | --- | --- | --- | --- | --- | --- | --- | --- | --- | --- | --- | --- | --- | --- | --- | --- | --- | --- | --- |
| CC(C)(CO)CNC(=O)c1ccc2c(c1)/C(=N/Nc1ccc(S(N)(=O)=O)cc1)C(=O)N2 | 0.79 | -1.95 | -1.91 | -2.03 | -1.12 | -0.73 | 2.18 | -1.03 | -0.32 | 0.09 | 0.62 | 0.34 | 0.16 | 2.49 | 23.5 | 4.85 | 3.43 | 3.25 | 0.5 | 14.3 |
| [O-][S+]1CCN(Cc2ccc(-c3ccc4ncnc(Nc5ccc(OCc6cccc(F)c6)c(Cl)c5)c4c3)o2)CC1 | 4.04 | -1.9 | -2.12 | 5.72 | 6.58 | 2.17 | 6.89 | 0.59 | -7.5 | -0.15 | 1.32 | 4.71 | 0.73 | 12.8 | 4.15 | 8.15 | 9.46 | 9.09 | 7.58 | 11.3 |
| COc1cccc(-n2ncc3c(N/N=C/c4ccc(F)cc4)ncnc32)c1 | 1.41 | -0.75 | 2.6 | 3.46 | 19.1 | 0.55 | 17.3 | -4.22 | -5.29 | 2.72 | -1.38 | -1.23 | 0.38 | 4.77 | 15.9 | 12.3 | 6.86 | 5.69 | 3.91 | 14.1 |
| CCn1c(-c2nonc2N)nc2cnc(Oc3cccc(NC(=O)c4ccc(N(C)C)cc4)c3)cc21 | 1.5 | -1.72 | -1.86 | -0.72 | 0.76 | 0.62 | 1.65 | -0.87 | 2.47 | -2.61 | -3.07 | 0 | 2.32 | 0.64 | 0.04 | 5.93 | 2.52 | 2.96 | 1.85 | 3.07 |
| Cc1ccc(O)cc1Nc1ccnc2cc(-c3ccccn3)ccc12 | 3 | -1.63 | -2.47 | 2.72 | 7.92 | 2.39 | 15.8 | -2.37 | -0.81 | 0 | 0.38 | 0.62 | -0.19 | 1.53 | -1.39 | 1.97 | -1.79 | 6.75 | 1.3 | 5.73 |
| COC(=O)Nc1nc2ccc(S(=O)(=O)c3ccc(NC(=O)Nc4cc(C(F)(F)F)ccc4F)cc3)cc2[nH]1 | 2.36 | -1.52 | -4.55 | 0.87 | 2.69 | 2.19 | 2.98 | 1.19 | 1.36 | -0.71 | -2.79 | -0.31 | 0.98 | -0.42 | -2.21 | 6.4 | 2.23 | 5.3 | 7.84 | 2.8 |
| NC(=O)c1sc(-n2cnc3ccc(C(F)(F)F)cc32)cc1OCc1ccccc1Br | 2.37 | -1.69 | -2.85 | 3.78 | 4.29 | 1.52 | 4.21 | -2.33 | -2.08 | 2.38 | -0.89 | -0.23 | -0.48 | 3.45 | 5.66 | 12.5 | 11.2 | 6.41 | 6.44 | 5.17 |
